A number with no mark means an inactive call.

A short description of this test: splicing luciferase reporter signal modulators, primary screen, spliceosome inhibition project, cell-based, HEK293, splice +/- reporter (AID 1101).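 Further: HEK293 cells carrying a splicing-competent luciferase reporter gene; test concentration not given here.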 As to conditions: luminescence, 24 h, higher = more signal, called active from +8 up or from −8 down. A general note: Reporter assays use an easily measured gene product as a stand-in for the process of interest.
Take `O=C1CCCC(C2=CCCCC2=O)C1` (stereo not drawn): the z-score was 0.378. As to `Cn1c(=O)n2n(c1=O)[C@H]1[C@H](O)[C@@H]3O[C@@H]3C(=NOCc3ccccc3)[C@H]1CC2`, the z-score is 2.48. `CO[C@H](C1CCCCC1)[C@H](C)C=CCC(=O)OCCCc1ccccc1`: the z-score was -0.0118. As for `COC(=O)[C@H](C)NC(=O)CCC1CC(OC(=O)NCc2ccc3c(c2)OCO3)CC2(CCCC(COC(=O)NCC(c3ccccc3)c3ccccc3)O2)O1` (stereo partly drawn), the figure is -0.845; as for `O=c1n(-c2ccccc2)c(=O)n2n1CC[C@@H]1C(=NOCc3ccccc3)[C@H]3O[C@H]3[C@@H](O)[C@@H]12`, 0.491; as for `COC(=O)[C@H]1[C@@H](O)[C@@]2(O)c3ccccc3O[C@@]2(c2ccccc2)[C@@H]1c1ccccc1`, 0.217. Take `COC(=O)CC=C[C@@H](C)[C@@H](C=NOC(C)CN1CCCc2nc(C)c(C)cc21)OC` (stereo partly drawn): the z-score is 0.404. Take `COC(=O)[C@H](C)NC(=O)CCC1CC(OC(=O)NCCc2ccc(F)cc2)CC2(CCCC(COC(=O)NCc3cccc(C(F)(F)F)c3)O2)O1` (stereo partly drawn): the z-score is 0.249. As for `Cc1ccc(S(=O)(=O)N[C@H]2COC(=O)CC=C[C@H](C)[C@@H](NS(=O)(=O)c3ccc(C)cc3)COC(=O)CC=C[C@@H]2C)cc1`, the figure is 0.647. For `CON=C1[C@H]2CCn3c(=O)n(-c4ccccc4)c(=O)n3[C@H]2[C@H](O)[C@@H]2O[C@H]12`, the z-score was -0.871. On to `C#CCCCON=C1C[C@@H](O)[C@@H](O)[C@@H]2[C@@H]3C(=O)N(C(C)(C)C)C(=O)[C@@H]3CC[C@@H]12`, for which the z-score is 0.624. On to `CO[C@H]1COC(=O)CC=C[C@@H](C)[C@H](NS(=O)(=O)c2ccc(C)cc2)COC(=O)CCC[C@@H]1C`, for which the z-score is -0.679. To `COc1ccc(COC(=O)NN=C2C[C@@H](O)[C@@H](O)[C@@H]3[C@@H]4C(=O)N(c5ccc(F)cc5F)C(=O)[C@@H]4CC[C@H]23)cc1` belongs -0.531; to `COc1ccc(O[C@H]2C=C[C@@H](c3ccccc3)O[C@@H]2COC(=O)CCC(C)=NOC[C@@H](O)[C@H]2O[C@@H]3OC(C)(C)O[C@@H]3[C@H]2O)cc1`, 0.17. In the case of `CO[C@H]1COC(=O)CC=C[C@H](C)[C@@H](OC)COC(=O)[C@H](C)COC(=O)CC=C[C@@H]1C`, the z-score was -0.0334.

With `CCOC(=O)C1=NO[C@]2(C=C(Br)C3(OCCCO3)[C@H]3O[C@H]32)C1`, the z-score was 0.437. To `Cc1cc2c(nc1C)CCCCN2CC(C)ON=C1[C@H]2CCn3c(=O)n(-c4ccccc4)c(=O)n3[C@H]2[C@H](O)[C@@H]2O[C@H]12` (stereo partly drawn) belongs 0.718.

As to `COc1ccc(O[C@H]2C=C[C@@H](c3ccccc3)O[C@@H]2COC(=O)CCC(C)=NO[C@@H]2O[C@H](COC(C)=O)[C@@H](OC(C)=O)[C@H](OC(C)=O)[C@H]2OC(C)=O)cc1`, the z-score was -0.315. Consider `Cc1cc2c(c(=O)o1)[C@@H](O)[C@H]1O[C@H]1C2=O`, for which the z-score is -0.533.

For the molecule `CCOC(=O)CCN1C(=O)[C@H]2[C@H]3[C@H](O)[C@H](O)CC(=NNC(=O)OCc4ccccc4)[C@@H]3CC[C@H]2C1=O`, the z-score was 0.265. Consider `O=C1[C@H]2[C@H]3[C@H](O)[C@H](O)CC(=NOC[C@@H](O)COCc4ccco4)[C@@H]3CC[C@H]2C(=O)N1C[C@@H]1CCCO1`, for which the z-score was -0.134. Turning to `CC(C)CON=C1C[C@@H](O)[C@@H](O)[C@@H]2[C@@H]3C(=O)N(C[C@@H]4CCCO4)C(=O)[C@@H]3CC[C@@H]12`, the z-score is 0.926. As for `CON=Cc1ccc(C(=O)N2[C@H](c3ccc(C)cc3)[C@@H](C)CC[C@H]2C(=O)OC)cc1`, the figure is 0.224; as for `C[C@@H](c1ccccc1)N1C(=O)[C@H]2[C@H]3[C@H](O)[C@H](O)CC(=O)[C@H]3CC[C@H]2C1=O`, 0.282. To `CC(C)CON=C1C[C@@H](O)[C@@H](O)[C@@H]2[C@@H]3C(=O)N(Cc4ccc5c(c4)OCO5)C(=O)[C@@H]3CC[C@H]12` belongs 0.31. As to `CCN1C(=O)[C@H]2[C@H]3[C@H](O)[C@H](O)CC(=NOCC(C)C)[C@@H]3CC[C@H]2C1=O`, the z-score was 0.272. To `CC(C)=NO[C@H](C)c1cn([C@H](CO)Cc2ccccc2)nn1` belongs 1; to `CCCNC(=O)OC[C@H]1O[C@H](c2ccccc2)C=C[C@@H]1Oc1ccc(OC)cc1`, -0.0906.

Source of the values: PubChem BioAssay.
